Molecules are shown by their SMILES. Active and inactive are the calls of the source.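 How the source made its calls: active means normalized viability below 100% at a tested concentration; inactive means the rest.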

As usually defined, the viability is a read-out of living cells in per cent, often relative to untreated cells.

One assay can be described thus: drug combination growth inhibition, ovarian cancer – cell-based, oncology-focused library, rucaparib conditional, profiling panel (AID 1508598). The note with it: patient-derived ovarian cancer cells, CellTiter-Glo viability, 144 h; at 1.25 µM; OCI-C5x cells; without rucaparib; hits give low values. In general terms: Cellular ATP, detected with luciferase, serves as a proxy for viable cell number.
Consider `CO[C@H]1/C=C\C=C(\C)C(=O)NC2=CC(=O)C(NCCN(C)C)=C(C[C@@H](C)C[C@H](OC)[C@H](O)[C@@H](C)/C=C(\C)[C@@H]1OC(N)=O)C2=O`, for which the viability is 4.98% (active).

Regarding `CC(C)(C(=O)NCC(F)(F)C(F)(F)F)C(=O)N[C@H]1C(=O)Nc2ccccc2-c2ccccc21`, the viability was 113% (inactive).

In the case of `CC1(C)O[C@@H]2C[C@H]3[C@@H]4CCC5=CC(=O)C=C[C@]5(C)[C@]4(F)[C@H](O)C[C@]3(C)[C@@]2(C(=O)CO)O1`, the viability is 108% (inactive).

The same assay, now with this note: patient-derived ovarian cancer cells, CellTiter-Glo viability, 144 h; at 1.25 µM; OCI-P5x cells; with rucaparib 20 µM; hits give low values; 100% = cells with rucaparib alone.
As for `N[C@@H]1CCCN(c2c(/C=C3\SC(=O)NC3=O)cccc2-c2ccccc2)C1`, the viability was 91.3% (active).

Take `C[C@@H]1C[C@H]2[C@@H]3CCC4=CC(=O)C=C[C@]4(C)[C@]3(F)[C@H](O)C[C@]2(C)[C@]1(O)C(=O)CO`: the viability is 95.5% (active).

For `Cc1cc2c(C(=O)NC[C@H](C)c3ccccc3)c(O)c(O)cc2c(O)c1-c1c(C)cc2c(C(=O)NC[C@H](C)c3ccccc3)c(O)c(O)cc2c1O`, the viability is 99.6% (active).

Consider `Nc1nc(F)nc2c1ncn2[C@H]1O[C@H](CO)[C@@H](O)[C@@H]1O`, for which the viability is 110% (inactive).

For the molecule `COc1cccc2c1C(=O)c1c(O)c3c(c(O)c1C2=O)C[C@@](O)(C(=O)CO)C[C@H]3O[C@H]1C[C@H](N)[C@@H](O)[C@H](C)O1`, the viability was 11.7% (active).

With `C=C1/C(=C/C=C2\CCC[C@@]3(C)[C@H]2CC[C@H]3[C@H](C)/C=C/[C@@H](C)C(C)C)C[C@H](O)C[C@@H]1O`, the viability was 98.4% (active).

Consider `CO[C@H]1C[C@H]2CC[C@@H](C)[C@@](O)(O2)C(=O)C(=O)N2CCCC[C@H]2C(=O)O[C@H]([C@H](C)C[C@@H]2CC[C@H](OP(C)(C)=O)[C@H](OC)C2)CC(=O)[C@H](C)/C=C(\C)[C@@H](O)[C@@H](OC)C(=O)[C@H](C)C[C@H](C)/C=C/C=C/C=C/1C`, for which the viability is 82.1% (active).

Take `C=CCNC1=C2C[C@@H](C)C[C@H](OC)[C@H](O)[C@@H](C)/C=C(\C)[C@H](OC(N)=O)[C@@H](OC)/C=C\C=C(\C)C(=O)NC(=CC1=O)C2=O`: the viability was 5.52% (active).

On to `CC[C@]1(O)C[C@@H]2CN(CCc3c([nH]c4ccccc34)[C@@](C(=O)OC)(c3cc4c(cc3OC)N(C=O)[C@@H]3C45CCN4CC=C[C@](CC)([C@H]45)[C@H](OC(C)=O)[C@]3(O)C(=O)OC)C2)C1` (some centres undefined), for which the viability is 51% (active).

As to `COc1cccc2c1C(=O)c1c(O)c3c(c(O)c1C2=O)C[C@@](O)(C(C)=O)C[C@H]3O[C@H]1C[C@H](N)[C@H](O)[C@H](C)O1`, the viability was 15.7% (active).

Turning to `CCOc1ccc(Cc2cc([C@@H]3O[C@H](CO)[C@@H](O)[C@H](O)[C@@H]3O)ccc2Cl)cc1`, the viability is 99.3% (active).

On to `CC(=O)[C@]1(O)Cc2c(O)c3c(c(O)c2[C@H](O[C@H]2C[C@H](N)[C@H](O)[C@H](C)O2)C1)C(=O)c1ccccc1C3=O`, for which the viability was 9.24% (active).

On to `CCC1=CC2CN(C1)Cc1c([nH]c3ccccc13)[C@@](C(=O)OC)(c1cc3c(cc1OC)N(C)[C@H]1[C@@](O)(C(=O)OC)[C@H](OC(C)=O)[C@]4(CC)C=CCN5CC[C@@]31[C@H]54)C2` (some centres undefined), for which the viability is 45.2% (active).

Consider `CC(=O)O[C@H]1C(=O)[C@@]2(C)C([C@H](OC(=O)c3ccccc3)[C@]3(O)C[C@H](OC(=O)[C@H](O)[C@@H](NC(=O)c4ccccc4)c4ccccc4)C(C)=C1C3(C)C)[C@]1(OC(C)=O)CO[C@@H]1C[C@H]2O` (some centres undefined), for which the viability is 56.9% (active).

Turning to `CO[C@H]1C[C@H]2CC[C@@H](C)[C@@](O)(O2)C(=O)C(=O)N2CCCC[C@H]2C(=O)O[C@H]([C@H](C)C[C@@H]2CC[C@H](OC(=O)C(C)(CO)CO)[C@H](OC)C2)CC(=O)[C@H](C)/C=C(\C)[C@@H](O)[C@@H](OC)C(=O)[C@H](C)C[C@H](C)/C=C/C=C/C=C/1C`, the viability is 77% (active).

As for `CO[C@H]1/C=C\C=C(\C)C(=O)NC2=CC(=O)C(NCCN(C)C)=C(C[C@@H](C)C[C@H](OC)[C@H](O)[C@@H](C)/C=C(\C)[C@@H]1OC(N)=O)C2=O`, the viability was 6.01% (active).

In the case of `CC(C)(C(=O)NCC(F)(F)C(F)(F)F)C(=O)N[C@H]1C(=O)Nc2ccccc2-c2ccccc21`, the viability is 82.5% (active).

For the molecule `CC1(C)O[C@@H]2C[C@H]3[C@@H]4CCC5=CC(=O)C=C[C@]5(C)[C@]4(F)[C@H](O)C[C@]3(C)[C@@]2(C(=O)CO)O1`, the viability is 84% (active).

Staying with this assay, now noted: patient-derived ovarian cancer cells, CellTiter-Glo viability, 144 h; at 1.25 µM; OCI-P5x cells; without rucaparib; hits give low values.
With `N[C@@H]1CCCN(c2c(/C=C3\SC(=O)NC3=O)cccc2-c2ccccc2)C1`, the viability is 106% (inactive).

With `C[C@@H]1C[C@H]2[C@@H]3CCC4=CC(=O)C=C[C@]4(C)[C@]3(F)[C@H](O)C[C@]2(C)[C@]1(O)C(=O)CO`, the viability was 101% (inactive).

Turning to `Cc1cc2c(C(=O)NC[C@H](C)c3ccccc3)c(O)c(O)cc2c(O)c1-c1c(C)cc2c(C(=O)NC[C@H](C)c3ccccc3)c(O)c(O)cc2c1O`, the viability is 91.3% (active).

Consider `Nc1nc(F)nc2c1ncn2[C@H]1O[C@H](CO)[C@@H](O)[C@@H]1O`, for which the viability is 107% (inactive).

For `COc1cccc2c1C(=O)c1c(O)c3c(c(O)c1C2=O)C[C@@](O)(C(=O)CO)C[C@H]3O[C@H]1C[C@H](N)[C@@H](O)[C@H](C)O1`, the viability is 10.8% (active).

`C=C1/C(=C/C=C2\CCC[C@@]3(C)[C@H]2CC[C@H]3[C@H](C)/C=C/[C@@H](C)C(C)C)C[C@H](O)C[C@@H]1O`: the viability is 103% (inactive).

As for `CO[C@H]1C[C@H]2CC[C@@H](C)[C@@](O)(O2)C(=O)C(=O)N2CCCC[C@H]2C(=O)O[C@H]([C@H](C)C[C@@H]2CC[C@H](OP(C)(C)=O)[C@H](OC)C2)CC(=O)[C@H](C)/C=C(\C)[C@@H](O)[C@@H](OC)C(=O)[C@H](C)C[C@H](C)/C=C/C=C/C=C/1C`, the viability was 60.8% (active).

With `C=CCNC1=C2C[C@@H](C)C[C@H](OC)[C@H](O)[C@@H](C)/C=C(\C)[C@H](OC(N)=O)[C@@H](OC)/C=C\C=C(\C)C(=O)NC(=CC1=O)C2=O`, the viability is 5.3% (active).

Consider `CC[C@]1(O)C[C@@H]2CN(CCc3c([nH]c4ccccc34)[C@@](C(=O)OC)(c3cc4c(cc3OC)N(C=O)[C@@H]3C45CCN4CC=C[C@](CC)([C@H]45)[C@H](OC(C)=O)[C@]3(O)C(=O)OC)C2)C1` (some centres undefined), for which the viability is 12.7% (active).

Regarding `COc1cccc2c1C(=O)c1c(O)c3c(c(O)c1C2=O)C[C@@](O)(C(C)=O)C[C@H]3O[C@H]1C[C@H](N)[C@H](O)[C@H](C)O1`, the viability is 5.33% (active).

Regarding `CCOc1ccc(Cc2cc([C@@H]3O[C@H](CO)[C@@H](O)[C@H](O)[C@@H]3O)ccc2Cl)cc1`, the viability is 112% (inactive).

With `CC(=O)[C@]1(O)Cc2c(O)c3c(c(O)c2[C@H](O[C@H]2C[C@H](N)[C@H](O)[C@H](C)O2)C1)C(=O)c1ccccc1C3=O`, the viability is 4.04% (active).

Consider `CCC1=CC2CN(C1)Cc1c([nH]c3ccccc13)[C@@](C(=O)OC)(c1cc3c(cc1OC)N(C)[C@H]1[C@@](O)(C(=O)OC)[C@H](OC(C)=O)[C@]4(CC)C=CCN5CC[C@@]31[C@H]54)C2` (some centres undefined), for which the viability was 11.4% (active).

As for `CC(=O)O[C@H]1C(=O)[C@@]2(C)C([C@H](OC(=O)c3ccccc3)[C@]3(O)C[C@H](OC(=O)[C@H](O)[C@@H](NC(=O)c4ccccc4)c4ccccc4)C(C)=C1C3(C)C)[C@]1(OC(C)=O)CO[C@@H]1C[C@H]2O` (some centres undefined), the viability was 18.7% (active).

Turning to `CO[C@H]1C[C@H]2CC[C@@H](C)[C@@](O)(O2)C(=O)C(=O)N2CCCC[C@H]2C(=O)O[C@H]([C@H](C)C[C@@H]2CC[C@H](OC(=O)C(C)(CO)CO)[C@H](OC)C2)CC(=O)[C@H](C)/C=C(\C)[C@@H](O)[C@@H](OC)C(=O)[C@H](C)C[C@H](C)/C=C/C=C/C=C/1C`, the viability was 55.6% (active).

In the case of `CO[C@H]1/C=C\C=C(\C)C(=O)NC2=CC(=O)C(NCCN(C)C)=C(C[C@@H](C)C[C@H](OC)[C@H](O)[C@@H](C)/C=C(\C)[C@@H]1OC(N)=O)C2=O`, the viability is 3.54% (active).

Regarding `CC(C)(C(=O)NCC(F)(F)C(F)(F)F)C(=O)N[C@H]1C(=O)Nc2ccccc2-c2ccccc21`, the viability was 82% (active).

For the molecule `CC1(C)O[C@@H]2C[C@H]3[C@@H]4CCC5=CC(=O)C=C[C@]5(C)[C@]4(F)[C@H](O)C[C@]3(C)[C@@]2(C(=O)CO)O1`, the viability was 97.8% (active).

Source of the values: PubChem BioAssay.
